Assay results from PubChem BioAssay (NCATS).
Results filed as inconclusive are left out. Calls of active or inactive are those of the source. Unless noted, calls follow the shape of the dose curve; as a rule, active = well fitted curve in the direction sought with a large enough effect; inconclusive = small, poorly fitted or top-dose-only effect, or another doubt; inactive = no such curve, though single readings can be large; an effect the other way counts as inactive or inconclusive.

What was measured:
[1] = molecular target: Arylsulfatase A (Homo sapiens) (UniProt P15289); assay: qHTS screen for enhancers of Arylsulfatase A (ASA1): LOPAC Validation Assay (AID 720538); conditions: ASA enzyme activity, LOPAC qHTS enhancer assay; series mostly up to 57.5 µM
Arylsulfatase A (Homo sapiens), sequence (P15289 whole entry, looked up): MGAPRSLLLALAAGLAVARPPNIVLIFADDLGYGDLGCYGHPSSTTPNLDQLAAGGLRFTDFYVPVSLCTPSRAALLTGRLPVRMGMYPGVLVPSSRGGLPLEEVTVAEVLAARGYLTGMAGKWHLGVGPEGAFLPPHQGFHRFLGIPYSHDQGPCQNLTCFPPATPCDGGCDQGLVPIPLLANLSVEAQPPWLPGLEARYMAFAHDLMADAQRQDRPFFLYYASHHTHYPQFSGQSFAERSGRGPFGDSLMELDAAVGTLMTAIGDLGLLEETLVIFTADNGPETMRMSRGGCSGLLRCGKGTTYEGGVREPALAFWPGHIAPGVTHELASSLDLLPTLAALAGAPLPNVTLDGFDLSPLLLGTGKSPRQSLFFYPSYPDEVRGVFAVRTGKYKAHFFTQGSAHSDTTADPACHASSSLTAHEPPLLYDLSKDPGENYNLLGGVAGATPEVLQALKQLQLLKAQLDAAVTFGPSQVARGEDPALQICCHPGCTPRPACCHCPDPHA
Summary of the method: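 Enhancer assay in patient-derived MLD fibroblasts carrying ASA-I179S: 48 h compound exposure at 37 C, then 14 h room-temperature pNCS turnover (0.5 mM final) in lysis buffer. Read by fluorescence at 525/598 nm after NaOH stop.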

[2] = molecular target: T1, Hexokinase-4 (Homo sapiens) + Glucokinase regulatory protein (Homo sapiens) (UniProt P35557+Q14397); assay: qHTS assay for inhibitors of recombinant human GCK-GKRP interaction: Diaphorase-coupled assay (AID 743205); conditions: G6PDH/diaphorase resorufin fluorescence; series mostly up to 57.5 µM
T1 sequence (P35557 whole entry, looked up): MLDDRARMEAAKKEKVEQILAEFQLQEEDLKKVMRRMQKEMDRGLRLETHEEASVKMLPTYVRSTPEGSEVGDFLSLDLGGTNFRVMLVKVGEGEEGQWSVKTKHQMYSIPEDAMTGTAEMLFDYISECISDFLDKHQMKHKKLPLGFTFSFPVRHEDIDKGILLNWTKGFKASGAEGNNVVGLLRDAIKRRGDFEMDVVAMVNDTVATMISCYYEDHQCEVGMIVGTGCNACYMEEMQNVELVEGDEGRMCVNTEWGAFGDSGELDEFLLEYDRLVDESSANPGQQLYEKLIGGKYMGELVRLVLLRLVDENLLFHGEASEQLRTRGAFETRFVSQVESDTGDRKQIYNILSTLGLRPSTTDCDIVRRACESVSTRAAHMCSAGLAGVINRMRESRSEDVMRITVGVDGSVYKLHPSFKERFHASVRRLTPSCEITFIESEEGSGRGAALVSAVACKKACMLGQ
T1 sequence (Q14397 whole entry, looked up): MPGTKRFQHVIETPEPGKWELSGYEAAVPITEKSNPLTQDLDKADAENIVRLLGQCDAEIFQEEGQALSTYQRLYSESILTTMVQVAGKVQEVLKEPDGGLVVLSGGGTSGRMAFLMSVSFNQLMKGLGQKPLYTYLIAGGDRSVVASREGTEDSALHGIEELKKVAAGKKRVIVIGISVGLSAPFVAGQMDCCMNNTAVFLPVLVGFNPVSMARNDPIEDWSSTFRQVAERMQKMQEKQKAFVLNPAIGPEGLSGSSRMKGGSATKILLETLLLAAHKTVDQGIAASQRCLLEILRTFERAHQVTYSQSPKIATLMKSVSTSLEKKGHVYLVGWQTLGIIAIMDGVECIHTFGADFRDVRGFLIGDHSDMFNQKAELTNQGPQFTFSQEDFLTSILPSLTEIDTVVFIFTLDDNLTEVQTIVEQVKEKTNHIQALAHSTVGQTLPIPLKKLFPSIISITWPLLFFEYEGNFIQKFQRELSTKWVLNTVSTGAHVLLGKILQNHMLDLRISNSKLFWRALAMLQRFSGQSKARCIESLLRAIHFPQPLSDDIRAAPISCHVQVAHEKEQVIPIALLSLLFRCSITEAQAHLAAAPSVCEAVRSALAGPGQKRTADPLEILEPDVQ
Summary of the method: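 A kinetic fluorescence read (Ex 525/Em 590 nm, every minute for 30 minutes) tracked resorufin from a G6PDH-diaphorase coupled GCK reaction. It contained 10 nM GST-GCK, 10 nM FLAG-GKRP, 5 mM glucose, 0.4 mM ATP in Hepes pH 7.6. Normalized to with/without-enzyme DMSO controls.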

[3] = molecular target: T1, Hexokinase-4 (Homo sapiens) + Glucokinase regulatory protein (Homo sapiens); assay: qHTS assay for inhibitors of recombinant human GCK-GKRP interaction: ADP-Glo assay (AID 743206); conditions: ADP-Glo luminescence, 60 min, 0% = vehicle-only wells with enzyme present; series mostly up to 76.9 µM;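 also: plate controls were DMSO plus enzyme for no effect and no enzyme for full effect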
Summary of the method: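 Pin-transferred compounds meet a 15 nM GST-GCK/15 nM FLAG-GKRP/2 uM S6P mix (dispense concentrations). ATP is then added to 0.4 mM final with 5 mM glucose, and the reaction runs 60 min at room temperature. ADP is quantified luminescently.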

[4] = qHTS for compounds that reverse cellular toxicity of Amyloid beta (A-beta) peptide in yeast: LOPAC Validation Assay (AID 720559); conditions: yeast expressing A-beta; series mostly up to 46.1 µM;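 also: plate controls were DMSO for no effect and equimolar ferric chloride plus clioquinol rescue for full effect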
Summary of the method: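 Rescue of A-beta toxicity was scored as yeast growth by 600 nm absorbance after 48 hr at 30 C with compound. Normalization used DMSO (negative) and equimolar ferric chloride plus clioquinol (positive).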

[5] = qHTS for Activators of Parkin Expression: LOPAC Validation Assay (NLuc Reporter) (AID 720572); conditions: Parkin promoter NanoLuc reporter cells, luminescence; series mostly up to 46.1 µM
Summary of the method: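 Compound effects on Parkin promoter activity were measured as NanoLuc luminescence after 24 h at 37 C. The neuronal reporter line also carried FLuc, which was read first. LOPAC compounds were tested at 7 concentrations, with normalization to DMSO (0%) and positive control (100%).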

[6] = qHTS for Activators of Parkin Expression: LOPAC Validation Assay (FLuc Reporter) (AID 720573); conditions: Cell line, PRKN promoter firefly luciferase reporter, vehicle wells = 0, positive control = 100%; series mostly up to 46.1 µM
Summary of the method: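 FLuc signal from Parkin-promoter coincidence reporter neuronal cells, normalized to DMSO and positive control (100%). Cells (1,500/well) pre-incubated 24 h, then exposed to LOPAC compounds in 7-point dose response for 24 h at 37 C, 5% CO2.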

[7] = qHTS assay for small molecule agonists of the antioxidant response element (ARE) signaling pathway measured by Nrf2-dependant transcriptional activity (AID 720636; active = well fitted curve in the direction sought with a large enough effect in the repeat runs; an effect the other way counts as inactive or inconclusive;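 also: HepG2 cells with an ARE-driven luciferase reporter; % of control where 0% means no effect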); conditions: ARE-luc HepG2, Nrf2 luciferase reporter, 16 h; series mostly up to 92.4 µM
Summary of the method: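 HepG2 ARE-luc reporter line, 1% dialyzed FBS; 6 hr attachment at 37 C, compound pinned in, 16 hr at 37 C/5% CO2; ONE-Glo, 30 min RT, luminescence read.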

[8] = qHTS assay for small molecule agonists of the antioxidant response element (ARE) signaling pathway measured by Nrf2-dependant transcriptional activity - cell viability counter screen (AID 720653; active = well fitted curve in the direction sought with a large enough effect in the repeat runs; an effect the other way counts as inactive or inconclusive; also: % is scaled to controls: 0 for no effect and ±100 for the full control effect); conditions: ARE-bla HepG2 viability, CellTiter-Glo ATP luminescence, 16 h; active compounds read low
Summary of the method: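 Cytotoxicity counter screen: intracellular ATP quantified by CellTiter-Glo luminescence in the same ARE-bla HepG2 plates, after 16 h compound exposure and a 2 h beta-lactamase substrate step.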

N[C@@H]1CONC1=O
inactive: outcome [1] | outcome [2] | outcome [3]

CC(C)NCC(O)COc1ccc(COCCOC(C)C)cc1 (centres undefined)
inactive: outcome [1] inactive; inhibitor; fitted 0.3793 uM | outcome [4] | Potency [5] | outcome [6] | outcome [2] | outcome [3]

CCn1cc(C(=O)O)c(=O)c2cc(F)c(N3CCNC(C)C3)c(F)c21 (centres undefined)
inactive: outcome [1] | outcome [4] | Potency [5] | outcome [6] | outcome [2] | outcome [3]

c1ccc([C@H]2CN3CCSC3=N2)cc1
inactive: outcome [1] | outcome [4] | Potency [5] | outcome [6] | outcome [2] | outcome [3]

Cc1[nH]c(=O)c(C#N)cc1-c1ccncc1
inactive: outcome [1] inactive; inhibitor; fitted 5.3582 uM | outcome [4] | Potency [5] | outcome [6] | outcome [7] | max response [8] 11.3% | outcome [2] | outcome [3]
